Measured values as given in PubChem BioAssay AID1159580 (chemical genetic matrix, 2015).
Among all 5,500 compounds or so, about 2,000 (36%) were called active. About 18% were inconclusive and are not listed. Rule as the data show it: active = normalized growth mostly below about 0.91 (no sharp cut-off); inconclusive = no clear call, values can overlap the other calls; inactive = mostly above about 0.92. The list shows a part of the results.

Test: chemical genetic growth profiling, strain panel (AID 1159580);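 also: tested at 20 µM; growth read once vehicle control cultures reached saturation at 30 °C; 1 = growth at the plate median or of vehicle wells; lower values mean less growth of the strain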
Conditions: S. cerevisiae deletion strains, growth OD
[1] = locus YDL101C, strain DUN1, hits give low values
[2] = locus YHR030C, strain SLT2, hits give low values

Measured: normalized growth

Cc1ccc(NS(C)(=O)=O)cc1N=Cc1ccc(Cl)c(Cl)c1
inactive: locus YAL013W, strain DEP1, hits give low values 0.989 | locus YBR229C, strain ROT2, hits give low values 1 | [1] 0.965 | locus YDR150W, strain NUM1, hits give low values 0.879 | locus YEL061C, strain CIN8, hits give low values 1.02 | locus YGR078C, strain PAC10, hits give low values 0.996 | locus YGR229C, strain SMI1, hits give low values 1 | [2] 0.891 | locus YHR087W, strain rtc3, hits give low values 1.03 | locus YJL187C, strain SWE1, hits give low values 1.01 | locus YJR043C, strain POL32, hits give low values 0.989 | locus YJR075W, strain HOC1, hits give low values 0.965 | locus YKL190W, strain CNB1, hits give low values 0.999 | locus YLR039C, strain RIC1, hits give low values 0.984 | locus YLR058C, strain SHM2 (second series), hits give low values 1.02 | locus YLR085C, strain ARP6, hits give low values 1.01 | locus YLR262C, strain YPT6, hits give low values 0.951 | locus YML094W, strain GIM5, hits give low values 0.994 | locus YMR219W, strain ESC1, hits give low values 1.01 | locus YMR263W, strain SAP30, hits give low values 0.988 | locus YNL128W, strain TEP1, hits give low values 0.976 | locus YNL153C, strain GIM3, hits give low values 0.986 | locus YNL298W, strain CLA4 (second series), hits give low values 0.866 | locus YNL322C, strain KRE1, hits give low values 1 | locus YNR030W, strain Alg12, hits give low values 0.983 | locus YOL006C, strain TOP1, hits give low values 0.959 | locus YPL055C, strain LGE1, hits give low values 0.991 | locus YPL241C, strain CIN2, hits give low values 0.993 | locus YPR135W, strain CTF4, hits give low values 0.706

Cc1ccc(NS(=O)(=O)c2ccc(Cl)cc2)c(N=Cc2cc(Cl)cc(Cl)c2O)c1
inactive: locus YAR019C, strain CDC15, hits give low values 0.952 | locus YBL105C, strain PKC1, hits give low values 0.965 | locus YBR135W, strain CKS1, hits give low values 0.955 | locus YBR136W, strain MEC1, hits give low values 0.961 | locus YBR160W, strain CDC28, hits give low values 0.961 | locus YDL017W, strain CDC7, hits give low values 0.958 | locus YDL028C, strain MPS1, hits give low values 0.96 | [1] 0.968 | locus YDL108W, strain KIN28, hits give low values 0.954 | locus YDL132W, strain cdc53, hits give low values 0.962 | locus YDR052C, strain DBF4, hits give low values 0.961 | locus YDR054C, strain cdc34, hits give low values 0.929 | locus YDR226W, strain ADK1, hits give low values 0.958 | locus YFL009W, strain cdc4, hits give low values 0.945 | locus YFL029C, strain CAK1, hits give low values 0.95 | locus YFR003C, strain YPI1, hits give low values 0.948 | locus YFR028C, strain CDC14, hits give low values 0.965 | locus YIL147C, strain SLN1, hits give low values 0.949 | locus YJR016C, strain ILV3, hits give low values 0.967 | locus YKL193C, strain SDS22, hits give low values 0.968 | locus YMR001C, strain CDC5, hits give low values 0.971 | locus YMR277W, strain FCP1, hits give low values 0.936 | locus YNL006W, strain LST8, hits give low values 0.946 | locus YNL161W, strain CBK1, hits give low values 0.951 | locus YNL207W, strain RIO2, hits give low values 0.949 | locus YNL222W, strain SSU72, hits give low values 0.963 | locus YOL078W, strain AVO1, hits give low values 0.962 | locus YOR329C, strain SCD5, hits give low values 0.96 | locus YPL209C, strain IPL1, hits give low values 0.958 | locus YPR025C, strain CCL1, hits give low values 0.959 | locus YPR106W, strain ISR1, hits give low values 0.959 | locus YPR111W, strain DBF20, hits give low values 0.943 | strain TSCII, hits give low values 0.959
active: locus YDL214C, strain PRR2, hits give low values 0.277 | locus YDR477W, strain SNF1, hits give low values 0.252 | locus YER123W, strain YCK3, hits give low values 0.169 | locus YER133W, strain GLC7, hits give low values 0.269 | locus YFR019W, strain FAB1, hits give low values 0.342 | locus YGR040W, strain KSS1, hits give low values 0.323 | locus YGR052W, strain FMP48, hits give low values 0.219 | locus YGR092W, strain DBF2, hits give low values 0.137 | [2] 0.118 | locus YHR079C, strain IRE1, hits give low values 0.151 | locus YHR082C, strain KSP1, hits give low values 0.147 | locus YHR205W, strain SCH9, hits give low values 0.154 | locus YJL095W, strain BCK1, hits give low values 0.15 | locus YJL157C, strain FAR1, hits give low values 0.162 | locus YJR066W, strain TOR1 (second series), hits give low values 0.363 | locus YJR066W, strain TOR1, hits give low values 0.144 | locus YKL048C, strain ELM1, hits give low values 0.336 | locus YKL067W, strain YNK1, hits give low values 0.257 | locus YKL101W, strain HSL1, hits give low values 0.291 | locus YKL203C, strain TOR2, hits give low values 0.273 | locus YLR113W, strain HOG1, hits give low values 0.3 | locus YLR133W, strain CKI1, hits give low values 0.198 | locus YLR403W, strain SFP1, hits give low values 0.118 | locus YML070W, strain DAK1, hits give low values 0.203 | locus YMR205C, strain PFK2 (second series), hits give low values 0.289 | locus YNL020C, strain ARK1, hits give low values 0.17 | locus YNL183C, strain NPR1, hits give low values 0.208 | locus YNL307C, strain MCK1 (second series), hits give low values 0.145 | locus YOL136C, strain PFK27, hits give low values 0.193 | locus YOR061W, strain CKA2, hits give low values 0.196 | locus YOR119C, strain RIO1, hits give low values 0.303 | locus YOR231W, strain MKK1, hits give low values 0.203 | locus YPL031C, strain PHO85, hits give low values 0.231 | locus YPL153C, strain RAD53, hits give low values 0.234 | locus YPL204W, strain HRR25, hits give low values 0.211 | locus YPL256C, strain CLN2, hits give low values 0.255 | strain NNK1, hits give low values 0.776
